Experimental data taken from PubChem BioAssay (EPA / NIEHS).
Results filed as inconclusive are left out. Calls of active or inactive are those of the source. The calls were made as follows, unless noted: active = hit-call score of the fitted dose curve at least 0.9, where 1 is the maximum; inactive = score below 0.9.

How the values were obtained:
[1] = molecular target: Glucocorticoid receptor (Homo sapiens) (UniProt P04150); experiment: ATG_GR_TRANS: Attagene TRANS-FACTORIAL HepG2 Assay for human Glucocorticoid Receptor (GR) (AID 2282978; active = hit-call score of the fitted dose curve at least 0.9, where 1 is the maximum;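 also: activators score as hits since higher reporter transcript over DMSO is fitted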); settings: HepG2 Attagene TRANS GR reporter, mRNA transcription
Sequence of Glucocorticoid receptor (Homo sapiens) (P04150 whole entry, looked up): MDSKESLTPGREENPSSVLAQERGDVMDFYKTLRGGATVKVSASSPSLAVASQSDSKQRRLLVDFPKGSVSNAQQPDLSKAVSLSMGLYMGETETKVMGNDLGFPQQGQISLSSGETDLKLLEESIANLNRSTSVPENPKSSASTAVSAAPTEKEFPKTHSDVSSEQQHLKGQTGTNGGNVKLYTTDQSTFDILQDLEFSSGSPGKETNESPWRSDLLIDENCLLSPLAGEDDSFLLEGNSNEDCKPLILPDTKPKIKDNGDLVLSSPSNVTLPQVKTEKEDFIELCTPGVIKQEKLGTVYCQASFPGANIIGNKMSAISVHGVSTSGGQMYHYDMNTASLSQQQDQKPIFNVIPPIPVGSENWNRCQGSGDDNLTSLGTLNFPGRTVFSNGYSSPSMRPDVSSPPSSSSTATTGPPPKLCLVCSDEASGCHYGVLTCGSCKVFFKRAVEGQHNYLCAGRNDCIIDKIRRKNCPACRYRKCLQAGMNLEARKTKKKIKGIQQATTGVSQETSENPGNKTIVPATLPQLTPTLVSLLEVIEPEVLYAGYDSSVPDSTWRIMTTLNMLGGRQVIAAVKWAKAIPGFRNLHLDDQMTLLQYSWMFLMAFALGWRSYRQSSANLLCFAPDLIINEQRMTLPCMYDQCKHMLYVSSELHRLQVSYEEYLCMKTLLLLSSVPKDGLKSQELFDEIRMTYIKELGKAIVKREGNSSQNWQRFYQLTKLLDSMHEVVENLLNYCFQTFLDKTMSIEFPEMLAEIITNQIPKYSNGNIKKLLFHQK
Procedure, shortened: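 After 24 h incubation with test chemical, transfected HepG2 cells were lysed for RNA; reporter cDNA was amplified, FAM-labelled, HpaI-digested and sized on a capillary analyser. Signal gain relative to DMSO was scored.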

[2] = ATG_M_32_TRANS: Attagene TRANS-FACTORIAL HepG2 Assay for M32 Transcription Factor (Internal Marker) (AID 2282984; active = hit-call score of the fitted dose curve at least 0.9, where 1 is the maximum;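 also: transcript level of a background control reporter unit measured by RT-PCR and capillary electrophoresis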); settings: HepG2 Attagene TRANS M32 internal marker reporter
Procedure, shortened: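 Measures reporter mRNA induction in human HepG2 liver cells after 24 h chemical treatment. Transcripts from transiently transfected GAL4-UAS reporter units are amplified, fluorescently labelled and sized by capillary electrophoresis; gain of signal relative to DMSO.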

[3] = molecular target: Nuclear receptor subfamily 4 group A member 2 (Homo sapiens) (UniProt P43354); experiment: ATG_NURR1_TRANS: Attagene TRANS-FACTORIAL HepG2 Assay for human Nuclear Receptor Related Protein 1 (NURR1) (AID 2282985; active = hit-call score of the fitted dose curve at least 0.9, where 1 is the maximum); settings: HepG2 Attagene TRANS reporter, mRNA readout
Sequence of Nuclear receptor subfamily 4 group A member 2 (Homo sapiens) (P43354 whole entry, looked up, the tested form may be a part): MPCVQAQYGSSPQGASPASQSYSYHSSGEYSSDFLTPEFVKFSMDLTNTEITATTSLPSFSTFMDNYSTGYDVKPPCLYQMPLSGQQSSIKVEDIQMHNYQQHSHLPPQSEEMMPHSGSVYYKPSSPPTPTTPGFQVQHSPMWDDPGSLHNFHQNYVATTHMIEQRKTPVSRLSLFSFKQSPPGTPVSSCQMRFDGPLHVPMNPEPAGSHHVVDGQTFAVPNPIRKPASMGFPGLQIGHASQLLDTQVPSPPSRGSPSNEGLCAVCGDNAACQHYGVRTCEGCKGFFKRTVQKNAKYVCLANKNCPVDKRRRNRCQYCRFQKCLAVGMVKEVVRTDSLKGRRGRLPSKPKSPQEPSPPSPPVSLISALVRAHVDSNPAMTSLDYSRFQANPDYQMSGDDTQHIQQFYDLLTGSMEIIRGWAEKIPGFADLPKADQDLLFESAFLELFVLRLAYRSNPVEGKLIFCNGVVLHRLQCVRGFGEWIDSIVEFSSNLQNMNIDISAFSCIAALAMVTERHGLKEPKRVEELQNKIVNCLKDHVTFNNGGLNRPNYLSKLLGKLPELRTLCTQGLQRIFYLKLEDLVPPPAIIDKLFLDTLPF
Procedure, shortened: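 Transient transfection of HepG2, human liver cells, with multiple GAL4-UAS reporter transcription units. Cells dosed 24 h, RNA isolated, reverse-transcribed, PCR-amplified, FAM-labelled, HpaI-digested, sized by capillary electrophoresis. DMSO served as negative control.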

[4] = molecular target: Transcriptional activator Myb (Homo sapiens) (UniProt P10242); experiment: ATG_Myb_CIS: Attagene CIS-FACTORIAL HepG2 Assay for human Myeloblastosis (Myb) Proto-Oncogene Transcription Factor (AID 2282986); settings: HepG2 Attagene CIS-FACTORIAL Myb reporter transcription; actives raise or lower the signal
Sequence of Transcriptional activator Myb (Homo sapiens) (P10242 whole entry, looked up): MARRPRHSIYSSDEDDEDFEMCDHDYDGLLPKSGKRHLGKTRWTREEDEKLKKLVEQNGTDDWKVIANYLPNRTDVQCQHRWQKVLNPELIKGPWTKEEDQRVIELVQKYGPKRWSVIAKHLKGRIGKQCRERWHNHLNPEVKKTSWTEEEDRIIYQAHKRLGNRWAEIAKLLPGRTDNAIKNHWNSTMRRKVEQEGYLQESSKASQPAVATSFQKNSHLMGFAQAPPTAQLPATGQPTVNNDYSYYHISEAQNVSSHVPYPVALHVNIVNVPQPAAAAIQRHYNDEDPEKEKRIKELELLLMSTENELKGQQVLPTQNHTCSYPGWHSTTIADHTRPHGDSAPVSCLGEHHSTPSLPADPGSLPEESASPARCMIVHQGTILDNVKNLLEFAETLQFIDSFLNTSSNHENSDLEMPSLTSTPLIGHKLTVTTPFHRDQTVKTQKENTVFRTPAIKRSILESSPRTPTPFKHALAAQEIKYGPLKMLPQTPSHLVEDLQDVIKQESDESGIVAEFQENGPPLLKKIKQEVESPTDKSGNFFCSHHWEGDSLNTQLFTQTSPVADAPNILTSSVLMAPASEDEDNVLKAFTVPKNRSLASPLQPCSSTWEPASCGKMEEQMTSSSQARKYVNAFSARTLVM
Procedure, shortened: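 After 24 h of compound dosing, total RNA from transfected HepG2 cells is reverse-transcribed and the reporter sequences amplified, labeled and separated by capillary electrophoresis. Values come from bidirectional fitting against DMSO.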

[5] = molecular target: Nuclear respiratory factor 1 (Homo sapiens) (UniProt Q16656); experiment: ATG_NRF1_CIS: Attagene CIS-FACTORIAL HepG2 Assay for human Nuclear Respiratory Factor 1 (NRF1) Orphan Gene (AID 2282987); settings: HepG2 NRF1 cis-element reporter, Attagene multiplex; actives raise or lower the signal
Sequence of Nuclear respiratory factor 1 (Homo sapiens) (Q16656 whole entry, looked up): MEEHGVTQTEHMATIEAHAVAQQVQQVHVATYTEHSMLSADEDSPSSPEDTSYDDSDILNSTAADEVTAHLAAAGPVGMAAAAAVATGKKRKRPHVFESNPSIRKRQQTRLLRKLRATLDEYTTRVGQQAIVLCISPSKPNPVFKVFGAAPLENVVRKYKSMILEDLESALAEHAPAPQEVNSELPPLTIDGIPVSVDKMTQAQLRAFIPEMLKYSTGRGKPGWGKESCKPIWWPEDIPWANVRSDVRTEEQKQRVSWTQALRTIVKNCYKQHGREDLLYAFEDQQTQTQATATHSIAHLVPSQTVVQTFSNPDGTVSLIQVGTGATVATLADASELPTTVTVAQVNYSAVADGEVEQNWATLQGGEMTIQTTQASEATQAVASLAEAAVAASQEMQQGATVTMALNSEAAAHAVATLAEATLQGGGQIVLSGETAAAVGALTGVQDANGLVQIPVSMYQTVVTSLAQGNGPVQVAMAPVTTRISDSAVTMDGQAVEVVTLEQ
Procedure, shortened: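 Measured: fluorescent reporter-specific RT-PCR products from transfected HepG2 cells, separated by capillary electrophoresis. Exposure lasted 24 h. Analysis used bidirectional curve fitting with DMSO as negative control.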

[6] = ATG_NFI_CIS: Attagene CIS-FACTORIAL HepG2 Assay for human Nuclear Factor I (NFI) (AID 2282989); settings: HepG2 cis-regulatory reporter, NFI response element transcription; actives raise or lower the signal
Procedure, shortened: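 Transient MRTU transfection of HepG2 → 24 h chemical dosing → total RNA, oligo(dT) RT → PCR, 6-FAM primer extension, HpaI cut → capillary electrophoresis. Endpoint fitted bidirectionally relative to DMSO.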

[7] = ATG_NF_kB_CIS: Attagene CIS-FACTORIAL HepG2 Assay for human Nuclear Factor Kappa B (NF-kB) (AID 2282991); settings: HepG2 Attagene cis-factorial NF-kB reporter mRNA; actives raise or lower the signal
Procedure, shortened: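 Fluorescence of labelled RT-PCR products separated by capillary electrophoresis gives reporter mRNA levels from transfected HepG2 cells exposed 24 h; values are fitted in both directions relative to DMSO.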

[8] = ATG_Oct_MLP_CIS: Attagene CIS-FACTORIAL HepG2 Assay for human Octamer-Binding Transcription Factor (Oct) (AID 2282993); settings: HepG2 Attagene cis-factorial Oct reporter, mRNA; actives raise or lower the signal
Procedure, shortened: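 Transient MRTU transfection of HepG2 → 24 h compound treatment → RNA isolation, reverse transcription, PCR → 6-FAM primer extension, HpaI digest → capillary electrophoresis. Activity fitted both directions against DMSO.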

[9] = molecular target: Cellular tumor antigen p53 (Homo sapiens) (UniProt P04637); experiment: ATG_p53_CIS: Attagene CIS-FACTORIAL HepG2 Assay for human p53 Transcription Factor (AID 2282994); settings: HepG2 p53 cis-element reporter, Attagene mRNA; actives raise or lower the signal
Sequence of Cellular tumor antigen p53 (Homo sapiens) (P04637 whole entry, looked up): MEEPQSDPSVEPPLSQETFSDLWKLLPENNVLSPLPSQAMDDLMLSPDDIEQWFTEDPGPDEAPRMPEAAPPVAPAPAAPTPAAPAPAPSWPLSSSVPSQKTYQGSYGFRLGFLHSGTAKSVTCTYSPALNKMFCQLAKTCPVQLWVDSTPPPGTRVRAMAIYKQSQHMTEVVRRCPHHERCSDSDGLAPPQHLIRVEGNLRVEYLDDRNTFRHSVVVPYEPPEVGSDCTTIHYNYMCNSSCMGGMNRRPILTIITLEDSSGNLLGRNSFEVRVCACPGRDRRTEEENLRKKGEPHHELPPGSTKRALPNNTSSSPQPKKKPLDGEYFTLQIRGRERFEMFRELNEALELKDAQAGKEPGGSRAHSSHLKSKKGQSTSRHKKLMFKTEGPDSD
Procedure, shortened: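 Multiplexed reporter mRNA assay in human HepG2 liver cells; cis-regulated units report endogenous factor activity. Values come from bidirectional curve fitting against DMSO negative control after 24 h treatment.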

[10] = BSK_3C_TissueFactor: BioMAP Diversity Plus: 3C Assay for Tissue Factor Biomarker Activity (AID 2282997); settings: BioMAP 3C HUVEC, tissue factor biomarker readout; actives raise or lower the signal
Procedure, shortened: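 ELISA read-out of Tissue Factor levels on human umbilical vein endothelium collected 24 h after chemical dosing. Gain or loss of signal was fitted relative to DMSO.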

[11] = BSK_3C_uPAR: BioMAP Diversity Plus: 3C Assay for Urokinase-type plasminogen activator receptor (uPAR) Biomarker Activity (AID 2282998); settings: BioMAP 3C HUVEC, uPAR biomarker ELISA; actives raise or lower the signal
Procedure, shortened: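 ELISA readout of uPAR on human vascular endothelium (umbilical vein primary cells), taken 24 h after chemical dosing. Increases and decreases are both fitted relative to DMSO vehicle.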

[12] = BSK_3C_VCAM1: BioMAP Diversity Plus: 3C Assay for Vascular cell adhesion molecule 1 (VCAM1) Biomarker Activity (AID 2282999); settings: BioMAP 3C HUVEC, VCAM1 ELISA, cytokine-stimulated; actives raise or lower the signal
Procedure, shortened: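 Endothelial cells from human umbilical vein are treated with test chemical. At 24 h, VCAM-1 is measured by ELISA, and responses in either direction are fitted relative to DMSO.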

[13] = BSK_4H_Eotaxin3: BioMAP Diversity Plus: 4H Assay for Eotaxin 3 Biomarker Activity (AID 2283000); settings: primary human endothelial cells (HUVEC); actives raise or lower the signal;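 also: CCL26 protein level quantified by ELISA in parallel with SRB cytotoxicity check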
Procedure, shortened: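 Chemicals were added to human umbilical vein endothelium cultures, and Eotaxin-3 was quantified by ELISA at 24 h. Values were derived by bidirectional fitting with DMSO serving as negative control and activity baseline.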

[14] = ATG_M_06_TRANS: Attagene TRANS-FACTORIAL HepG2 Assay for M06 Transcription Factor (Internal Marker) (AID 2282983; active = hit-call score of the fitted dose curve at least 0.9, where 1 is the maximum); settings: HepG2 Attagene TRANS M06 internal marker reporter
Procedure, shortened: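 Transfect HepG2 with MRTUs → dose compounds 24 h → isolate RNA, oligo(dT) RT → PCR with reporter primers → 6-FAM primer extension → HpaI digest → CE fragment analysis. Positive direction vs DMSO.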

[15] = molecular target: Bile acid receptor (Homo sapiens) (UniProt Q96RI1); experiment: ATG_FXR_TRANS: Attagene TRANS-FACTORIAL HepG2 Assay for Farnesoid X Receptor (FXR) (AID 2282979; active = hit-call score of the fitted dose curve at least 0.9, where 1 is the maximum;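 also: hits raise reporter mRNA above DMSO so AC50 marks FXR activation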); settings: HepG2 Attagene TRANS FXR-GAL4 reporter transcription
Sequence of Bile acid receptor (Homo sapiens) (Q96RI1 whole entry, looked up, the tested form may be a part): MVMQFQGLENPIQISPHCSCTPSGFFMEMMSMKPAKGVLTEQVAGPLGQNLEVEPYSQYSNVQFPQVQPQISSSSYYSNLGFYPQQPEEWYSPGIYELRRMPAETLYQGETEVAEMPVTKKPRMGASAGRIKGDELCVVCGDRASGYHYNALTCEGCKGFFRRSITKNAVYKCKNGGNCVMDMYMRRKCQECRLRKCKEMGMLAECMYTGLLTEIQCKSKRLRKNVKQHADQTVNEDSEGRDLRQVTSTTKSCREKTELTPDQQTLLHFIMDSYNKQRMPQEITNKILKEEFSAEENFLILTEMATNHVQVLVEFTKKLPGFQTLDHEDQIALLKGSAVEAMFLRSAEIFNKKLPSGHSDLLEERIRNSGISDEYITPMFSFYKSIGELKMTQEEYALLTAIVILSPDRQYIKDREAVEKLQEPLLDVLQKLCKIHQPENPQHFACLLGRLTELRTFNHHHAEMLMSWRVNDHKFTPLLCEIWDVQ
Procedure, shortened: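 Transient transfection of HepG2 with multiplexed GAL4-UAS reporter units; exogenous FXR-GAL4 chimera. Dose 24 h → TriZol RNA → oligo(dT) RT → PCR, 6-FAM primer extension, HpaI cut → CE. Gain vs DMSO.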

[16] = molecular target: Oxysterols receptor LXR-beta (Homo sapiens) (UniProt P55055); experiment: ATG_LXRb_TRANS: Attagene TRANS-FACTORIAL HepG2 Assay for human Liver X Receptor beta (LXRb) (AID 2282981; active = hit-call score of the fitted dose curve at least 0.9, where 1 is the maximum); settings: HepG2 Attagene TRANS GAL4-LXRb reporter, mRNA
Sequence of Oxysterols receptor LXR-beta (Homo sapiens) (P55055 whole entry, looked up, the tested form may be a part): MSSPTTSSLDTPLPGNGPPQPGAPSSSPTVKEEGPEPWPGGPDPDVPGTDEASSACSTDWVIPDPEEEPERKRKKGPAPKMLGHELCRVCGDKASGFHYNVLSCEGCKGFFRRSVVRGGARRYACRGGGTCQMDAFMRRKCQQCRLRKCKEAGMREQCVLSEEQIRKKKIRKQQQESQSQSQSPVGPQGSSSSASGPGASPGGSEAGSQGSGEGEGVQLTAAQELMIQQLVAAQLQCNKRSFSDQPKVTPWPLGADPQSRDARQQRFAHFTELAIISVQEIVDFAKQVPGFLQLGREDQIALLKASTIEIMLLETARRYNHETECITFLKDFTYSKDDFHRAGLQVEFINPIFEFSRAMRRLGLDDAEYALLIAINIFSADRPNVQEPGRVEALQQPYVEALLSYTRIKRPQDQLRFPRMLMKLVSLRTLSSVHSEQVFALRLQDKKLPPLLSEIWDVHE
Procedure, shortened: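 Transient transfection HepG2 (multiplexed RTUs, GAL4-UAS); NR-Gal4 chimera; 24 h exposure; RNA → RT-PCR → 6-FAM primer extension → HpaI → CE; increase vs DMSO.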

[17] = molecular target: Hepatocyte nuclear factor 4-alpha (Homo sapiens) (UniProt P41235); experiment: ATG_HNF4a_TRANS: Attagene TRANS-FACTORIAL HepG2 Assay for human Hepatocyte Nuclear Factor 4 alpha (HNF4a) (AID 2282982; active = hit-call score of the fitted dose curve at least 0.9, where 1 is the maximum); settings: HepG2 HNF4a transactivation reporter, mRNA readout
Sequence of Hepatocyte nuclear factor 4-alpha (Homo sapiens) (P41235 whole entry, looked up, the tested form may be a part): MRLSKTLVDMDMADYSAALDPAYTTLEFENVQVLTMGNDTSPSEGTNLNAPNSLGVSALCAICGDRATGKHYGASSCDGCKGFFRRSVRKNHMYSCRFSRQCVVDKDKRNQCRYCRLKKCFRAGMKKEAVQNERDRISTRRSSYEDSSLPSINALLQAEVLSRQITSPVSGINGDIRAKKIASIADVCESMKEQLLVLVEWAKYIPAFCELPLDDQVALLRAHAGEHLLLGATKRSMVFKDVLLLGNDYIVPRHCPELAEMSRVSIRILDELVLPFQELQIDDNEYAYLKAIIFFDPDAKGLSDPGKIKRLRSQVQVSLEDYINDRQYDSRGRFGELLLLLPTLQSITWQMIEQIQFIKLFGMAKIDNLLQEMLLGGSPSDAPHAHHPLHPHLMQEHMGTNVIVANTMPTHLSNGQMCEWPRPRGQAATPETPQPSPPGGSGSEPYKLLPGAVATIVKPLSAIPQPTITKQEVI
Procedure, shortened: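 Readout is fluorescent reporter-transcript fragments resolved by capillary electrophoresis after RT-PCR from HepG2 cells dosed for 24 h. Cells carried transfected GAL4-UAS reporter constructs measuring exogenous NR-GAL4 chimera activity; DMSO served as baseline.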

[18] = ATG_NRF2_ARE_CIS: Attagene CIS-FACTORIAL HepG2 Assay for human Nuclear Factor Erythroid 2 Related Factor 2 (NFR2) response to Antioxidant Response Elements (ARE) (AID 2282992); settings: HepG2 Attagene ARE/NRF2 reporter, transcription factor activity; actives raise or lower the signal
Procedure, shortened: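 Multiplexed reporter mRNA profiling in HepG2 after a 24 h chemical exposure. Curves fitted in both directions relative to DMSO negative control.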

[19] = molecular target: Myc proto-oncogene protein (Homo sapiens) (UniProt P01106); experiment: ATG_Myc_CIS: Attagene CIS-FACTORIAL HepG2 Assay for human Myelocytomatosis (Myc) Proto-Oncogene Transcription Factor (AID 2282990); settings: HepG2, Attagene cis-reporter transcription factor activity; actives raise or lower the signal
Sequence of Myc proto-oncogene protein (Homo sapiens) (P01106 whole entry, looked up): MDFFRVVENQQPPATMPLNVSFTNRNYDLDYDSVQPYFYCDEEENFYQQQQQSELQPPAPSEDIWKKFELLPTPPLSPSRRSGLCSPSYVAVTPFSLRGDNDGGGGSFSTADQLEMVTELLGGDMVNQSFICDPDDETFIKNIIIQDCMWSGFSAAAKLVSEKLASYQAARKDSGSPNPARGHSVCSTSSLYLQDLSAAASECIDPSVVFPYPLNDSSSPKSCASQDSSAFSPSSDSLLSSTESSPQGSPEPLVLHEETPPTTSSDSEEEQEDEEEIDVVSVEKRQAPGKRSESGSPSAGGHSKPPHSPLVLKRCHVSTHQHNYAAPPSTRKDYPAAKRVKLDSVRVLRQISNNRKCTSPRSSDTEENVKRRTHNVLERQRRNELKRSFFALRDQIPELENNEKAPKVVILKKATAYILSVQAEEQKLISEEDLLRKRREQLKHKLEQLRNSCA
Procedure, shortened: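 HepG2, transient MRTU transfection (cis promoters, endogenous TFs); 24 h dosing; TriZol RNA → oligo(dT) RT → PCR → 6-FAM primer extension → HpaI cut → CE. Bidirectional fit vs DMSO.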

Measured: AC50

O=C(O)c1cccc(C[C@@H]2COc3ccc(OCc4nc5cc(F)ccc5s4)cc3[C@@H]2O)c1
active: [7] 100 µM | [8] 159 µM
not listed: [14] | [15] | [16] | [17] | [18] | [19]
inactive: all other assays above

CCCC(CCC)C(=O)O
not listed: [9] | [15] | [16] | [17] | [18] | [19]
inactive: all other assays above

Cc1nccn1-c1ccc(Sc2cccc(C3(C(N)=O)CCOCC3)c2)cc1
active: [3] 14.3 µM | [6] 2.39 µM | [8] 3.22 µM | [10] 8.83 µM
not listed: [1] | [2] | [9] | [18] | [19]
inactive: all other assays above

O=C(O)c1ccc2c(c1)nc(C(=O)NC1CCN(C3CC3)CC1)n2Cc1cc(-c2ccc(Cl)s2)on1
not listed: [1] | [2] | [16] | [19]
inactive: all other assays above

CC[C@H](C)C(=O)O[C@H]1C[C@H](O)C=C2C=C[C@H](C)[C@H](CC[C@@H](O)C[C@@H](O)CC(=O)O)[C@H]21
not listed: [2] | [3] | [9] | [15] | [19]
inactive: all other assays above

CCc1cccc(CC)c1N
not listed: [2] | [7] | [15] | [16] | [18] | [19]
inactive: all other assays above

CCn1nc(C)c2c1C(=O)NCC(c1ccc(O)cc1)=N2
active: [9] 2.9 µM
not listed: [15] | [19]
inactive: all other assays above

COCc1nnc(-c2ccc[n+]([O-])c2)n1-c1c(Cl)c(Cl)cc2[nH]c(=O)c(=O)[nH]c12
not listed: [1] | [2] | [3] | [7] | [9] | [16]
inactive: all other assays above

OC(CCl)CCl
not listed: [3] | [15] | [18] | [19]
inactive: all other assays above
